Screening results as filed in PubChem.
Rows were chosen to be rich in hits. Some 19% of all compounds tested hit in one or more screens of this group.
ELG1 repair inh – blocks ELG1-dependent DNA repair in HEK293T cells | HEK293T ELG1-luciferase reporter, luminescence, 16 h; DNA damage induced by 5-fluorouridine | Potency, µM (titrated, usually from 46.1 µM), without a hit: at the top dose activity change, negative = inhibition, usual class: inhibitors | 330,000 tested, 2.3% active; also: potency is read from the fitted curve at half-maximal effect; nearly all actives have a fitted effect of over 55% in size
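Overnight (16 hr) co-exposure of 2,000 cells/well to 5-fluorouridine and compound at 37 °C preceded detection. Luciferase was quantified via ONE-Glo luminescence; loss of signal denotes inhibition.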
IL1B secr inh – inflammasome signaling inhibition, IL-1 beta readout; THP-1 LPS/ATP IL-1B secretion, AlphaLISA, 16 h; stronger effect = lower value; activity change, % at 57.5 µM; 360,000 tested, 4.7% active; AID 743279; in the data active = activity change below about -50%; inconclusive = mostly about -30% to -49%
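THP-1 cells pretreated 1 hr with compounds (up to 57.5 uM final), then stimulated with LPS (250 ng/mL final) plus ATP (1.25 mM final); secreted IL-1B measured by AlphaLISA after 16 hr, decreased signal indicating inhibition.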
DT40 TDP1 CPT – DT40-hTDP1 cell growth loss with CPT; chicken DT40 Tdp1-/-;hTDP1 cells + 20 nM CPT, ATP luminescence, 48 h; Potency, µM (top dose mostly 46.2 µM), for inactives: top-dose activity change, negative = growth inhibition, most hits filed as inhibitors; 420,000 tested, 12% active; also: potency is read from the fitted curve at half-maximal effect; nearly all actives have a fitted effect of over 55% in size
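Chicken DT40 Tdp1-/- cells stably complemented with human TDP1 were seeded at 400 cells/well in medium containing 20 nM camptothecin, exposed to pin-transferred compounds, and grown at 37 °C for at least 48 hr. Viability was read as ATP luminescence.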
Giardia killer – Giardia lamblia killing | Giardia lamblia trophozoite viability | activity change, % at 7.66 µM, hits read low | 340,000 tested, 0.15% active | AID 540267; in the data active = activity change below about -80%; inconclusive = between about -30% and that limit;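 also: parasites exposed to compound for two days anaerobically before the ATP read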
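Each well holds 100 Giardia trophozoites and compound. After two days (48 hrs) at 37 deg C in anaerobic conditions, ATP is quantified by luminescence.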
TDP1 cell noCPT – qHTS for Inhibitors of human tyrosyl-DNA phosphodiesterase 1 (TDP1): qHTS in cells in absence of CPT; Potency, µM (top dose mostly 46.2 µM), for the others: at the highest dose activity change, negative = growth inhibition, most hits filed as inhibitors; DT40 Tdp1-/- hTDP1 cells, no CPT, ATP luminescence, 48 h; 420,000 tested, 15% active; AID 686978, 2013; also: potency is read from the fitted curve at half-maximal effect; nearly all actives have a fitted effect of over 55% in size
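Chicken DT40 Tdp1-/- cells complemented with human TDP1, screened without camptothecin (DMSO vehicle only), 400 cells/well. Compounds pin-transferred, cells incubated at 37 °C for at least 48 hr. Growth read as ATP-dependent luminescence (CellTiter-Glo, 30 min at RT).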
TDP1 inh – blocks human tyrosyl-DNA phosphodiesterase 1; 350,000 tested, 0.28% active; AID 485290; Potency, µM (series often up to 130 µM), inactives show at the highest dose activity change, negative = inhibition, usual class: inhibitors; recombinant TDP1, AlphaScreen DNA substrate cleavage; also: potency is read from the fitted curve at half-maximal effect; nearly all actives have a fitted effect of over 40% in size
Target sequence (Q9NUW8 whole entry, looked up): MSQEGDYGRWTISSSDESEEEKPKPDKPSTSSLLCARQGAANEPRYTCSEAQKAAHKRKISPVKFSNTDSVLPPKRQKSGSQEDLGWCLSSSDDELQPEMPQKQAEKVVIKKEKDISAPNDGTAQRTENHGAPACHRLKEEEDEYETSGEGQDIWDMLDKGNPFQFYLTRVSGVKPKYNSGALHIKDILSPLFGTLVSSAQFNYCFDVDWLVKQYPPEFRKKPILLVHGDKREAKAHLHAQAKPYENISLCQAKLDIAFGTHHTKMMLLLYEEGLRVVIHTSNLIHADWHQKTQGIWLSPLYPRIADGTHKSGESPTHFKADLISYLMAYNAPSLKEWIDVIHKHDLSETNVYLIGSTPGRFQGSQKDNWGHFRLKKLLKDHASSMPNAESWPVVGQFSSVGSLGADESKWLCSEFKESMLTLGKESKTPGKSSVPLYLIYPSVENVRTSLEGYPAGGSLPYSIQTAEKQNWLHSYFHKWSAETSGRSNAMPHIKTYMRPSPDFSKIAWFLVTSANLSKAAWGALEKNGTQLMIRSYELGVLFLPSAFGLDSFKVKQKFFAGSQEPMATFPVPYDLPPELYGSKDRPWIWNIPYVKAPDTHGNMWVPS
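Enzyme-compound mixtures sat 15 min at room temperature, followed by a 5 min reaction with 15 nM final substrate and 10 min with AlphaScreen beads. Recombinant human Tdp1 was used at 1 nM final.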
Starred values were filed as active, the others as inactive; ? = inconclusive; · = no result given; ! = a repeat was not active; [ ] = dose if it differs, or a comment. Unless noted, calls follow the shape of the dose curve; as a rule, active = well fitted curve in the direction sought with a large enough effect; inconclusive = small, poorly fitted or top-dose-only effect, or another doubt; inactive = no such curve, though single readings can be large; an effect the other way counts as inactive or inconclusive. % is scaled to controls: 0 for no effect and ±100 for the full control effect.

SMILES	ELG1 repair inh	IL1B secr inh	DT40 TDP1 CPT	Giardia killer	TDP1 cell noCPT	TDP1 inh
Cc1ccc(S(=O)(=O)N2CCCCC2)cc1C(=O)N1C(C)CCCC1C (centres undefined)	?	1	?	-4	13µM*	3%
O=C(NC1CCCc2ccccc21)c1cnn2c1NC(=C1CC1)C=C2C(F)F (centres undefined)	·	·	11µM*	·	20µM*	·
Cc1cc(S(=O)(=O)N2CCCOC2CNC(=O)C(=O)NCc2ccco2)ccc1F (centres undefined)	-26%	7	-17%	-19	?	1%
Nc1[nH]c(C(=O)c2ccccc2)c(-c2ccc([N+](=O)[O-])cc2)c1C(=O)NCCc1c[nH]c2ccccc12	·	-23	23µM*	·	15µM*	·
CCN(CCNCC(O)COc1ccccc1C(C)C)c1cccc(C)c1 (centres undefined)	3%	-104*	?	14	18µM*	·
COc1ccc(CCNC(=S)NC(=O)c2ccc(Br)cc2)cc1OC	?	23	?	-3	?	8%
CC1(C(=O)Nc2ccccc2)Cc2c(-c3cccc(C(N)=O)c3)ccnc2O1 (centres undefined)	·	-9	?	·	-21%	·
COc1ccc2c(Cl)c(C(=O)N/N=C3\CCCC(=O)C3)sc2c1	?	33	-7%	1	?	8%
COCC1CCCN(Cc2ccc3c(c2)CN(C(=O)c2sc(C)nc2C)CCO3)C1 (centres undefined)	·	·	-11%[9.04 µM]	·	-16%	·
O=c1n(Cc2ccccc2Cl)c2ccccc2c2nc(-c3ccccc3)nn12	·	·	-23%	·	-19%	4%
Cc1cc(C)c(-c2csc(NC(=O)C3=COCCO3)n2)c(C)c1	13%	?	?	-9	-76%	·
CCCOc1ccc(C(=O)NCC(c2cccs2)N(C)C)cc1OC (centres undefined)	6%	-1	?	7	-11%	-6%
CCCC(=O)Nc1ccc(C(=O)N/N=C/c2ccc([N+](=O)[O-])o2)cc1	?	17	15µM*	3	9.2µM*	4%
Cc1ccc(Cc2c(-c3ccc(C#N)cc3)nc3ccc(Cl)cn23)cc1	·	-10	-24%	·	?	·
COc1ccc2cc(S(=O)(=O)N3CCCC3)ccc2c1	14%	-13	-4%	-18	?	5%
CC(=O)c1ccc(C(=O)N2CCc3c([nH]c4ccccc34)C2c2cccc(C)n2)s1 (centres undefined)	?	-67*	23µM*	-2	15µM*	6%
COC(=O)c1ccc(NC(=S)NCCc2cccc(C)c2)cc1	4%	181	?	7	?	1%
Cc1ccccc1Oc1ccc2c(c1)[C@@H]1C[C@H](N(C)C(=O)c3cccnc3)[C@H]([C@H](C)O)C(=O)N1CC2	·	-14	-25%	·	?	·
O=Cc1ccc(Cl)cc1	·	·	13%	·	-8%	9%
CCC(C)(C)c1nnc(NC(=O)c2ccc([N+](=O)[O-])cc2)s1	?	-23	-15%	31	-2%	4%
CCc1ccc(N2C(=O)CC(c3cc(OC)ccc3OC)C3=C2COC3=O)cc1 (centres undefined)	·	·	-25%	·	?	5%
O=C1C2C3C=CC(CO)(O3)C2C(=O)N1c1ccccc1-c1ccccc1 (centres undefined)	6%	-82*	2.6µM*	26	4.1µM*	10%
CCCCN(C(=O)C1CC1)C1CCS(=O)(=O)C1 (centres undefined)	?	8	7%	20	-6%	·
CCC(CC)NC(=O)Nc1ccc(F)c(Cl)c1	?	-16	?	1	?	5%
COc1ccccc1NC(=O)CN(Cc1ccccc1)S(C)(=O)=O	-13%	5	-9%	-7	15%	0%
SMILES	ELG1 repair inh	IL1B secr inh	DT40 TDP1 CPT	Giardia killer	TDP1 cell noCPT	TDP1 inh
COc1ccccc1-c1ccc2c(c1)C(C)(Cc1ccc(Cl)c(Cl)c1)C(=O)N2 (centres undefined)	·	-13	21µM*	·	?	·
Cc1csc2nc(CNS(=O)(=O)c3ccc4c(c3)CCCC4)cn12	-12%	19	?	-2	9.2µM*	7%
COC(=O)C(c1ccccc1)N(Cc1cccc(CN(C(C(=O)OC)c2ccccc2)S(C)(=O)=O)c1)S(C)(=O)=O (centres undefined)	-14%	12	?	-15	16µM*	·
CCOC(=O)c1cn(-c2c(Cl)cccc2Cl)c2cc(Cl)c([N+](=O)[O-])cc2c1=O	?	-54*	?	?	16µM*	8%
CCCN1CNc2c(c(=O)[nH]c(=S)n2CCc2ccc(C)cc2C)C1	·	·	?	-3	?	-1%
CNCCC(Oc1ccccc1OC)c1ccccc1 (centres undefined)	·	-13	13µM*!	11	23µM*!	7%[56.1 µM]
CCCn1c(NC(=O)CCS(=O)(=O)c2ccc(C)cc2)nc2ccccc21	-13%	-10	?	-12	?	·
CCOC(=O)[C@]12CCCC=C1N(Cc1ccc(Cl)cc1Cl)C(=O)[C@H](CC(=O)NCCCOC)C2	·	-14	?	·	16µM*	·
Cc1noc(C)c1S(=O)(=O)Nc1ccccc1Oc1ccccc1	-12%	-4	-3%	32	?	6%
Cc1cccc(-n2ccc(=O)c(C(=O)Nc3ccc(S(=O)(=O)N4CCOCC4)cc3)n2)c1	-12%	-21	?	-3	23µM*	4%
COc1ccccc1/C=C/CN1CCC(Oc2cc(C(=O)NC3CC3)ccc2OC)CC1	7%	-8	?	15	2.1µM*	6%
COc1ccc(S(=O)(=O)N(C)C[C@H]2Oc3ccc(NC(=O)c4ccncc4)cc3C(=O)N([C@H](C)CO)C[C@@H]2C)cc1	4%	-21	-21%	-7	-19%	0%
COc1ccc(Cn2c(SCc3ccc(C(=O)NC4CCCC4)cc3)nc3cccnc32)cc1	·	·	?	·	18µM*	6%
CCSc1ncc(Cl)c(C(=O)Nc2cccc(Cl)c2)n1	·	·	10µM*	·	?	-4%
CC(C)Oc1cccc(C(=O)NC(=S)Nc2ccccc2N2CCOCC2)c1	0%	2	?	-5	?	7%
Cc1ccc2c(Cl)cc(Cl)c(OCC(=O)Nc3ccc(C)c(S(=O)(=O)N(C)C)c3)c2n1	-12%	·	·	·	·	5%
